“And” between values parts separate entries of the source, which are not always exact repeats. Identical values can stand only once. In all, about 5,500 compounds went through this assay and about 2,000 (36%) were called active. Inconclusive results (about 18%) are left out. No stated cut-off is given here; in the data, active means normalized growth mostly below about 0.91 (no sharp cut-off); inconclusive means no clear call, values can overlap the other calls; inactive means mostly above about 0.92. Some of the results follow.
Assay: chemical genetic growth profiling, strain panel (AID 1159580);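 further: tested at 20 µM; growth read once vehicle control cultures reached saturation at 30 °C; 1 = growth at the plate median or of vehicle wells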
Settings: S. cerevisiae deletion strains, growth OD

Measured: normalized growth

CN1CCN(C2=Nc3ccccc3Oc3ccc(Cl)cc32)CC1
inactive: locus YAL013W, strain DEP1, stronger effect = lower value 0.995 and 0.98 | locus YAL021C, strain ccr4, stronger effect = lower value 0.981 | locus YAL026C, strain drs2, stronger effect = lower value 0.984 | locus YAL030W, strain snc1, stronger effect = lower value 1 | locus YAL040C, strain CLN3, stronger effect = lower value 0.979 | locus YBL061C, strain skt5, stronger effect = lower value 0.982 | locus YBR009C, strain hhf1, stronger effect = lower value 1.01 | locus YBR021W, strain FUR4, stronger effect = lower value 1.01 | locus YBR023C, strain chs3, stronger effect = lower value 1 | locus YBR171W, strain sec66, stronger effect = lower value 0.964 | locus YBR229C, strain ROT2, stronger effect = lower value 0.953 | locus YBR231C, strain swc5, stronger effect = lower value 0.988 | locus YBR279W, strain paf1, stronger effect = lower value 0.987 | locus YCL011C, strain gbp2, stronger effect = lower value 0.978 | locus YCL016C, strain dcc1, stronger effect = lower value 1 | locus YCL029C, strain bik1, stronger effect = lower value 0.994 | locus YCL061C, strain MRC1 (second series), stronger effect = lower value 0.992 | locus YCL061C, strain MRC1, stronger effect = lower value 0.989 | locus YCL069W, strain vba3, stronger effect = lower value 0.999 | locus YCR088W, strain abp1, stronger effect = lower value 0.993 | locus YDL005C, strain med2, stronger effect = lower value 0.972 | locus YDL035C, strain GPR1, stronger effect = lower value 0.988 | locus YDL040C, strain nat1, stronger effect = lower value 0.97 | locus YDL074C, strain BRE1, stronger effect = lower value 0.997 | locus YDL101C, strain DUN1, stronger effect = lower value 0.989 | locus YDL134C, strain PPH21, stronger effect = lower value 0.979 | locus YDL185W, strain tfp1, stronger effect = lower value 0.992 | locus YDL192W, strain arf1, stronger effect = lower value 0.991 | locus YDR001C, strain nth1, stronger effect = lower value 0.967 | locus YDR069C, strain doa4, stronger effect = lower value 0.969 | locus YDR101C, strain arx1, stronger effect = lower value 0.994 | locus YDR137W, strain rgp1, stronger effect = lower value 1.01 | locus YDR150W, strain NUM1, stronger effect = lower value 0.991 and 1.02 | locus YDR159W, strain sac3, stronger effect = lower value 0.972 | locus YDR162C, strain NBP2, stronger effect = lower value 1.01 | locus YDR195W, strain ref2 0.948 | locus YDR297W, strain sur2, stronger effect = lower value 0.99 | locus YDR318W, strain mcm21, stronger effect = lower value 0.977 | locus YDR334W, strain swr1, stronger effect = lower value 0.947 | locus YDR335W, strain msn5, stronger effect = lower value 0.982 | locus YDR363W, strain ESC2, stronger effect = lower value 0.928 | locus YDR388W, stronger effect = lower value 0.994 | locus YDR392W, strain spt3, stronger effect = lower value 1.05 | locus YDR502C, strain sam2, stronger effect = lower value 0.986 | locus YEL003W, strain gim4, stronger effect = lower value 0.976 | locus YEL037C, strain rad23, stronger effect = lower value 0.998 | locus YEL061C, strain CIN8 (second series), stronger effect = lower value 0.97 | locus YEL061C, strain CIN8, stronger effect = lower value 0.997 | locus YER002W, strain NOP16, stronger effect = lower value 0.974 | locus YER015W, strain faa2, stronger effect = lower value 0.996 | locus YER016W, strain bim1, stronger effect = lower value 1 | locus YER110C, stronger effect = lower value 0.985 | locus YER111C, strain swi4, stronger effect = lower value 0.998 | locus YER155C, strain BEM2 (second series), stronger effect = lower value 0.985 | locus YER155C, strain BEM2, stronger effect = lower value 0.996 | locus YER167W, strain BCK2, stronger effect = lower value 0.988 | locus YFR010W, strain ubp6, stronger effect = lower value 1.01 | locus YGL078C, strain dbp3, stronger effect = lower value 1 | locus YGL086W, strain mad1, stronger effect = lower value 0.974 | locus YGL167C, strain pmr1, stronger effect = lower value 0.984 | locus YGL173C, strain kem1, stronger effect = lower value 1.01 | locus YGL227W, strain vid30, stronger effect = lower value 0.956 | locus YGL240W, strain doc1, stronger effect = lower value 1.02 | locus YGL248W, strain PDE1, stronger effect = lower value 0.963 | locus YGL253W, strain hxk2, stronger effect = lower value 0.982 | locus YGR078C, strain PAC10, stronger effect = lower value 1.02 and 0.994 | locus YGR135W, strain pre9, stronger effect = lower value 0.981 | locus YGR229C, strain SMI1, stronger effect = lower value 0.983 | locus YGR252W, strain gcn5, stronger effect = lower value 0.956 | locus YHR013C, strain ard1, stronger effect = lower value 0.974 | locus YHR027C, strain rpn1, stronger effect = lower value 0.966 | locus YHR030C, strain SLT2, stronger effect = lower value 0.987 and 1.04 | locus YHR079C, strain IRE1 (second series), stronger effect = lower value 0.99 | locus YHR079C, strain IRE1, stronger effect = lower value 1.06 | locus YHR094C, strain hxt1, stronger effect = lower value 0.991 | locus YHR129C, strain ARP1, stronger effect = lower value 0.991 | locus YHR142W, strain chs7, stronger effect = lower value 0.956 | locus YHR200W, strain rpn10, stronger effect = lower value 0.987 | locus YIL066C, strain RNR3, stronger effect = lower value 0.971 | locus YIL073C, strain SPO22, stronger effect = lower value 0.989 | locus YIL125W, strain kgd1, stronger effect = lower value 0.992 | locus YIR030C, strain dcg1, stronger effect = lower value 0.991 | locus YJL092W, strain hpr5, stronger effect = lower value 0.978 | locus YJL095W, strain BCK1 (second series), stronger effect = lower value 0.964 | locus YJL095W, strain BCK1, stronger effect = lower value 0.981 and 1.03 | locus YJL115W, strain asf1, stronger effect = lower value 0.926 | locus YJL129C, strain trk1, stronger effect = lower value 0.971 | locus YJL134W, strain LCB3, stronger effect = lower value 0.992 | locus YJL154C, strain vps35, stronger effect = lower value 0.97 | locus YJL164C, strain tpk1, stronger effect = lower value 0.998 | locus YJL166W, strain qcr8, stronger effect = lower value 0.975 | locus YJL168C, strain set2, stronger effect = lower value 0.991 | locus YJL187C, strain SWE1 (second series), stronger effect = lower value 0.983 | locus YJL187C, strain SWE1, stronger effect = lower value 0.99 | locus YJR043C, strain POL32, stronger effect = lower value 1.01 | locus YJR066W, strain TOR1, stronger effect = lower value 0.931

From PubChem BioAssay AID1159580 (chemical genetic matrix, 2015)
